# Assay results as given in PubChem BioAssay AID1794845 (National Center for Advancing Translational Sciences (NCATS), 2023).
# Fewer than 10 of roughly 6,900 compounds were called active. Calls come from the whole dose curve; as a rule, active = well fitted curve in the direction sought with a large enough effect; inconclusive = small, poorly fitted or top-dose-only effect, or another doubt; inactive = no such curve, though single readings can be large or run the other way. Only a sample is shown.
# Biological target: Metallo-beta-lactamase type 2 (Klebsiella pneumoniae) (UniProt C7C422)
# Sequence (C7C422 whole entry, looked up): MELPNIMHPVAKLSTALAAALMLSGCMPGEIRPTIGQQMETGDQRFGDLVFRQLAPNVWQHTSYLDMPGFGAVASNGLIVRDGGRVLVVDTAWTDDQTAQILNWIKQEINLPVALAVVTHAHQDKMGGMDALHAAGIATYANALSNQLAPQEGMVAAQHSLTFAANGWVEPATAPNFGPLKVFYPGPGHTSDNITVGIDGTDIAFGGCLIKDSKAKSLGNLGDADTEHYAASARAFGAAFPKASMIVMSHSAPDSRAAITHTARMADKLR
# Assay: qHTS to identify inhibitors of the New Delhi Metallo-beta-lactamase (NDM): primary screen against the NCATS Gemini Collection
# Details: NDM-1 enzyme, meropenem hydrolysis, absorbance 300 nm; series mostly up to 38.4 µM
# Excerpt: Assay Submitter (PI): James Inglese Ph.D., Patricia Dranchak Ph.D., Mahesh Aitha Ph.D. Assay Development and Screening Technology Laboratory (ADST) National Center for Advancing Translational Sciences (NCATS), Rockville, MD National Institute of Health (NIH), Bethesda, Maryland The metallo-beta-lactamases (MBL) are a main antibiotic resistance mechanism evolved by bacteria. There is an urgent clinical need for MBL inhibitors to mitigate this growing threat. To support a machine-based learning study, qHTS has been used to experimentally test inhibitors identified by prediction tools.
# PROTOCOL TABLE (as described by Inglese et al., 2007) SEQUENCE No. (e.g., 1, 2, 3, etc.); […] (e.g., enzyme, Incubation, Reagent, etc.); VALUE; DESCRIPTION 1; NDM-1; 4 uL of 3 nM enzyme [2 nM final] in 50 mM HEPES (pH 7.0), 1 uM […], 0.01% Tween20; Use BioRaptr to dispense into Aurora black, clear bottom low base 1536-well plates 2; Compounds; 23 nL; Use Pin Tool (Wako) to transfer DMSO control and library compounds in DMSO 3; Incubate; >30 min 4; Reagent; 2 uL of 150 uM meropenem [50 uM final] 5; Incubate; 30 min. 6; Detector; Absorbance at 300 nm (bandwidth = 5 nm, 25 flashes/well) on Tecan Infinity NOTES (numbers refer to sequence above) 1; Column 1 of each plate received assay buffer without enzyme and columns 2-48 received enzyme for a final assay concentration of 2 nM. 2; Control plate contained DMSO in columns 1, 2, 3, and 4. 3; Compound interaction with enzyme. 4; Meropenem substrate was prepared in the same assay buffer as step 1 for a final assay concentration of 50 uM and added to all wells across the assay plates. 5; Substrate interaction with enzyme, plateau phase of kinetics. 6; Default reader settings were applied for absorbance read at 300 nm, bandwidth = 5 nm, 25 flashes/well. References: Inglese J, Shamu CE, Guy RK. 2007. Reporting data from high-throughput screening of small-molecule libraries. Nat Chem Biol. doi:10.1038/nchembio0807-438 Yasgar A, Shinn P, Jadhav A, Auld D, Michael S, Zheng W, Austin CP, Inglese J, Simeonov A. 2008. Compound Management for Quantitative High-Throughput Screening. J Lab Autom 13:79 - 89. doi:10.1016/j.jala.2007.12.004
row,Structure (SMILES),outcome
1,N#Cc1ccccc1-c1cc2c(ccn2Cc2ccncc2)c(N2CCOCC2)n1,inactive
2,COc1cc(CC2(CCC(=O)N3CCC(Oc4cccc(F)c4)CC3)CCC(=O)N2)ccc1F (stereo not drawn),inactive
3,CN1CCN([C@H]2[C@@H]3OC[C@@H](O3)[C@@H](NCc3ccc(-c4ccccc4)cc3)[C@@H]2O)CC1,inactive
4,CC(C)(C)c1nc(C(=O)NCc2cccnc2)n2ccccc12,inactive
5,CN1CCN(C(=O)c2cncc(N[C@H]3C[C@@H]4OCC[C@H]34)n2)CC1,inactive
6,COc1ccc(C(=O)N2CCC3(CCC3OC)CC2)cn1 (stereo not drawn),inactive
7,CCC1(N2CCN(S(=O)(=O)c3cccs3)CC2)CCN(S(C)(=O)=O)C1 (stereo not drawn),inactive
8,Cn1cc(CN[C@H]2C[C@H]3C(=O)NC[C@@H](CCC(=O)NCc4ccccc4)N3C2)c2ccccc21,inactive
9,CCc1nc(-c2c3n(c(=O)n(CC(=O)OC)c2=O)CCCC3)no1,inactive
10,O=C(c1n[nH]c2ccccc12)N1CC2CC(C1)[C@H]1CCCC(=O)N1C2 (stereo partly drawn),inactive
11,COCc1nnc2n1CCC(NC(=O)Cn1nc(C(F)(F)F)cc1C)CC2 (stereo not drawn),inactive
12,Cc1ccc(C(C(=O)O)N2CCC(C(=O)N3CCCC3)CC2)c(C)c1 (stereo not drawn),inactive
13,O=C(NCCCn1ccnn1)c1cccc(S(=O)(=O)N2CCOCC2)c1,inactive
14,CC(=O)N1CCC(N2CC[C@H](c3nc4ccccc4s3)C2)CC1,inactive
15,N[C@H]1CN(C(=O)c2cccc(-n3cnnc3)c2)C[C@@H]1c1ccccc1,inactive
16,COCC1CN(Cc2c(C)n[nH]c2C)CC12CCNCC2 (stereo not drawn),inactive
17,COc1ccc(Cn2c3c(c(=O)n2Cc2ccccc2)CCN(C(=O)CCc2cccnc2)C3)cc1,inactive
18,CCn1c(C(=O)OC)c(NC(C)=O)c2cc(NC(C)Cc3ccccc3OC)cnc21 (stereo not drawn),inactive
19,COc1cccc(CN2CC(Oc3ccccc3C(=O)NC3CC3)C2)c1,inactive
20,CN(Cc1cc(C[C@@H]2C[C@H](NC(=O)C(C)(C)C)C2(C)C)no1)c1ccccc1,inactive
21,Cc1cc2nc3n(c(=O)c2n1CC(=O)NC1CCCCC1)CCCCC3,inactive
22,COCCN1CCCCCC(O)c2cc(C(=O)NCc3ccc(F)cc3)ccc21 (stereo not drawn),inactive
23,O=C(CCn1ccn2nc3c(c2c1=O)CCCC3)N1CCSCC1,inactive

row,Structure (SMILES),outcome
1,CCN(C1CCOCC1)C1CN(C(=O)c2ccccn2)C1,inactive
2,CN1CC[C@H]2CN(C(=O)c3scc4c3OCCO4)C[C@@]2(C(=O)O)C1,inactive
3,Cc1cc(C(=O)N2CC[C@H](NS(=O)(=O)c3cn(C)cn3)C[C@H]2C(=O)N[C@H](Cc2c[nH]c3ccccc23)C(N)=O)n(C)n1,inactive
4,Cc1cccc(C(=O)N2CCCCCCN(C)C(=O)[C@@H]3CCC[C@@H]32)c1,inactive
5,CCN(CC)C(=O)[C@@H]1C[C@@H](NC(=O)c2ccn(CC)c(=O)c2)CN1C(C)=O,inactive
6,COC[C@@H]1CN(C(=O)Cc2c(C)noc2C)C[C@H]1c1ccccn1,inactive
7,O=C(NC1CCN(c2ccnc3ccnn23)C1)c1cc(F)ccc1Br (stereo not drawn),inactive
8,COCC(=O)N[C@H]1C[C@@H](CO)N(Cc2scnc2C)C1,inactive
9,COc1ccc2cc(C3CN(C(=O)CNC(=O)C(C)C)CCO3)ccc2c1 (stereo not drawn),inactive
10,COc1ccc(C(=O)Nc2ccc3c(c2)CN(CCc2ccccc2)C(=O)C(C)O3)cc1OC (stereo not drawn),inactive
11,COc1ccc(-c2cn(C)c(=O)n3cc(CN4CCNC(=O)C4)nc23)cn1,inactive
12,CCCC(C)N1CC2(CCN(C(=O)c3cnn4c3CCCC4)CC2)OC1=O (stereo not drawn),inactive
13,CCCN1CC2(CCN(Cc3nc(CCOC)no3)CC2)CC1C(=O)O (stereo not drawn),inactive
14,O=C(Cc1ccsc1)Nc1ccc2c(N3CCCC3)ncnc2c1,inactive
15,CN(C)Cc1nnc(C2CC(NC(=O)Cc3noc4ccccc34)C2)n1C (stereo not drawn),inactive
16,O=C1NC2(CCN(Cc3ccccc3C(F)(F)F)C2)COc2ccccc21 (stereo not drawn),inactive
17,CN(C)C[C@@H]1CN(Cc2ccncc2)C[C@H]1NC(=O)Cc1ccsc1,inactive
18,COCc1ncc(C)n1C1CCCN(C(=O)CCCc2ccccc2)C1 (stereo not drawn),inactive
19,O=C(CC1CCCC1)N1CCCC(c2nn[nH]n2)C1 (stereo not drawn),inactive
20,O=C1c2ccccc2CN1C1CCN(Cc2cccc3ccccc23)CC1,inactive
21,COc1ccc(-c2ccccc2NC(=O)C2CCCN(CC=C(C)C)C2)cc1 (stereo not drawn),inactive
22,O=C1NCCOCCN(S(=O)(=O)c2ccc3c(c2)CCC3)[C@@H]2CCCC[C@H]12,inactive
23,CC(=O)c1cc(C(=O)NCc2c(C)ncc3c2CCNC3)[nH]n1,inactive

row,Structure (SMILES),outcome
1,COc1ccc(C(=O)N2CCC([C@@H]3CNC[C@H]3CO)CC2)cc1,inactive
2,CNC(=O)[C@@H](C1CC1)N1CCC[C@H]1C(=O)NCc1cccnc1,inactive
3,COC(=O)NCC(=O)N1CC[C@@H]2[C@@H](CCC(=O)N2CCc2ccccc2)C1,inactive
4,CCn1c(CN2CCN(c3nc4ccccc4s3)CC2)nnc1C1CC(N)C1 (stereo not drawn),inactive
5,CCn1cc(S(=O)(=O)NCC2Cn3cccc3C(=O)N2C)cn1 (stereo not drawn),inactive
6,COc1ccc(CN2CCCC3(Cc4ccccc4CNC3=O)C2)c(OC)n1 (stereo not drawn),inactive
7,Cc1cc(C)n(CCc2c(-c3ccccc3)ncn2C(C)CCCC(C)(C)O)n1 (stereo not drawn),inactive
8,CCc1nc(-c2c3n(c(=O)n(CC(=O)NC4CCCC4)c2=O)CCCCC3)no1,inactive
9,CC(C)Cc1cc(CN2CCC(CO)(CN3CCCC3)CC2)[nH]n1,inactive
10,OC1(CN2CCC(c3nc(-c4ccccc4)no3)CC2)CNCCOC1 (stereo not drawn),inactive
11,CCN1CC2(CCN(Cc3nc(COC)no3)CC2)CC(c2ccccc2)C1=O (stereo not drawn),inactive
12,Cc1noc(C)c1CCCNC(=O)c1ccc(NC[C@H]2C[C@H]3C=C[C@H]2C32CC2)nc1,inactive
13,CN(C)c1cccc(C(=O)NC2CCN(c3cc(-c4cccs4)[nH]n3)C2)c1 (stereo not drawn),inactive
14,COc1ccccc1-c1ccc(CN2CCCC(c3nc4ccc(C)cc4c(=O)[nH]3)C2)cc1 (stereo not drawn),inactive
15,C[S+](=O)([O-])N1CCC(Cn2ccc3c(N4CCOCC4)nc(-c4cccc5[nH]ncc45)cc32)CC1,inactive
16,O=C(c1ccccn1)N1CCCC2(CNc3ccccc3[S+](=O)([O-])N2)C1 (stereo not drawn),inactive
17,CN1CCCC(CN(C)C(=O)c2cc(-c3cnn(CCO)c3)nc3ccccc23)C1 (stereo not drawn),inactive
18,Cc1cnc(C2CC2)n1C1CCCN(C(=O)c2ccoc2)C1 (stereo not drawn),inactive
19,COc1ccc(C(=O)N2CCC3(CC2)OCC(C(=O)NC2CC2)N3C(=O)c2cccc(C)c2)cc1 (stereo not drawn),inactive
20,Cc1ccsc1CN1CCc2nc(N3CCOCC3)[nH]c(=O)c2CC1,inactive
21,O=C1NC2(CCCN(Cc3cncs3)C2)COc2ccccc21 (stereo not drawn),inactive
22,CCS(=O)(=O)Nc1ccc(C)n(CC(=O)NC2CCCCC2)c1=O,inactive
